Values joined by “and” are separate entries in the source; they are usually repeats but may differ in a detail not shown here. Identical values can stand only once. More than one record can exist for a structure, and the calls need not agree. Active and inactive are the calls of the source. How the source made its calls: active means hit-call score of the fitted dose curve at least 0.9, where 1 is the maximum; inactive means score below 0.9.
These molecules were tested against X-box-binding protein 1 (Homo sapiens) (UniProt P17861) (assay: ATG_Xbp1_CIS: Attagene CIS-FACTORIAL HepG2 Assay for human X-box Binding Protein 1 (XBP1) (AID 2282972)). Settings: HepG2 XBP1 cis-element reporter, Attagene multiplex; actives raise or lower the signal.
X-box-binding protein 1 (Homo sapiens), sequence (P17861 whole entry, looked up): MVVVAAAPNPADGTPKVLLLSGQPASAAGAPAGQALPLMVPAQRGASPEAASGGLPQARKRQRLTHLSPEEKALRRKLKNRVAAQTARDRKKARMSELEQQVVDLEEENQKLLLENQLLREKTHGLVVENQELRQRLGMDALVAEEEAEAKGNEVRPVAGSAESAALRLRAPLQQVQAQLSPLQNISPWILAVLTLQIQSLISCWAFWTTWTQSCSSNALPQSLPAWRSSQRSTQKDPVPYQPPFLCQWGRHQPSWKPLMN
Procedure: ATG_CIS is a cell-based, multiplexed-readout assay that uses HepG2, a human liver cell line, with measurements taken at 24 hours after chemical dosing in a 24-well plate.ATG_Xbp1_CIS is one of 52 assay component(s) measured or calculated from the ATG_CIS assay. It is designed to make measurements of mRNA induction, a form of inducible reporter, as detected with fluorescence intensity signals by Reverse transcription polymerase chain reaction (RT-PCR) and Capillary electrophoresis technology.Data from the assay component ATG_Xbp1_CIS was analyzed into 1 assay endpoint. This assay endpoint, ATG_Xbp1_CIS, was analyzed with bidirectional fitting relative to DMSO as the negative control and baseline of activity. Using a type of inducible reporter, measures of mRNA for gain or loss-of-signal activity can be used to understand the reporter gene at the transcription factor-level as they relate to the gene XBP1. Furthermore, this assay endpoint can be referred to as a primary readout, because this assay has produced multiple assay endpoints where this one serves a reporter gene function. To generalize the intended target to other relatable targets, this assay endpoint is annotated to the dna binding intended target family, where the subfamily is basic leucine zipper.
Human liver HepG2 cells are transiently transfected with multiple reporter transcription units (MRTUs) in 6-well plates using FuGene 6 reagent (Roche; 3 ml FuGene/1 mg DNA). The MRTU constructs are regulated by a cis-regulating element (promoter). […] A major difference between the CIS and TRANS system is that in CIS activities of endogenous TFs are measured, whereas the TRANS assay evaluates changes in activities of exogenous, chimeric NR-Gal4 proteins. […] At the end of 24 hour incubation, total RNA was isolated using TriZol reagent (Invitrogen). The isolated RNA is then reverse-transcribed using oligo(dT) primer and Mo-MLV reverse transcriptase (Invitrogen) with DNAse I (Ambion) treatment for 30 min. The one-tenth of the produced cDNA was amplified by PCR using Taq DNA polymerase (Invitrogen) and two reporter sequence-specific primers. The PCR products were fluorescently labeled by primer extension with 6-arboxyfluorescein (6-FAM) 5'-labeled reporter sequence-specific primer (2 min at 95 C, 20 s at 68 C and 10 min at 72 C) and these products were digested with 5U of HpaI (New England Biolabs) for 2h at 37 C. The fragments were purified using Qiaquick PCR columns (Qiagen), analyzed on an ABI 3130xL genetic analyzer (Applied Biosystems) with peak positions identified by using a set of X-rhodamine (ROX)-labeled MapMarker1000 molecular weight standards (BioVentures). The raw capillary electrophoresis data was processed using Attagraph software (Attagene).

Structure (SMILES) | outcome | AC50
CN(C)C=O | inactive | 
Oc1cccc(O)c1 | inactive | 
CCCCC(CC)COC(=O)CCCCC(=O)OCC(CC)CCCC (stereo not given) | inactive | 
Cc1cc(C)c(O)c(C)c1 | inactive | 
Nc1cccc2c(N)cccc12 | inactive | 
CCCCCCCCCCCCCCCS(=O)(=O)Oc1ccccc1 | inactive | 
Cc1oc(-c2ccccc2)nc1CCOc1ccc(C[C@H](Nc2ccccc2C(=O)c2ccccc2)C(=O)O)cc1 | inactive | 
O=C1OC2(c3ccccc31)c1cc(Br)c(O)c(Br)c1Oc1c2cc(Br)c(O)c1Br | inactive | 66.7 µM (active)
O=C(/C=C/c1ccc(O)cc1)CC(=O)/C=C/c1ccc(O)cc1 | inactive | 
O=C(O)c1ccccc1C(c1ccc(O)cc1)c1ccc(O)cc1 | inactive | 
CCC(=C(c1ccc(O)cc1)c1ccc(OCCN(C)C)cc1)c1ccccc1 | inactive | 11.2 µM (active) and 2.37 µM (active)
NC(=O)N1C(=O)C(C(=O)c2cc(Cl)cs2)c2cc(F)c(Cl)cc21 (stereo not given) |  | 14.1 µM (active)
COCC(C)OCC(C)O (stereo not given) | inactive | 
CCCCC(CC)COC(=O)CCCCC(=O)OCc1ccccc1 (stereo not given) | inactive | 
CCCCCCCCCCCCN1CCCC1=O | inactive | 
CN1CCN(c2ccccc2/C=C2\SCCN(c3ccc(Cl)c(Cl)c3)C2=O)CC1 | inactive | 
CCC(C)(C)C1CCC(O)CC1 (stereo not given) | inactive | 

Structure (SMILES) | outcome | AC50
CC(O)C(=O)O (stereo not given) | inactive | 
FC(F)(I)C(F)(F)C(F)(F)C(F)(F)C(F)(F)C(F)(F)I | inactive | 
CCCCCCCCC(=O)O | inactive | 
CC(C)(C)c1cc(C(C)(C)C)c(O)c(C(C)(C)C)c1 | inactive | 20.3 µM (active)
OCCC(F)(F)C(F)(F)C(F)(F)C(F)(F)C(F)(F)C(F)(F)C(F)(F)C(F)(F)F |  | 48.2 µM (active) and 112 µM (active)
COCC(C)O (stereo not given) | inactive | 
CC(C)(C)CC(C)(C)c1ccc(O)c(-n2nc3ccccc3n2)c1 | inactive | 
CCCOC(=O)c1ccc(O)cc1 | inactive | 73.5 µM (active)
O=c1c(-c2ccc(O)cc2)coc2cc(O)ccc12 | inactive | 
c1ccc2c(c1)Cc1ccccc1-2 | inactive | 
O=C(O)Cc1cc(I)c(Oc2cc(I)c(O)c(I)c2)c(I)c1 | inactive | 34.1 µM (active)
O=C(OCCOCCOC(=O)c1ccccc1)c1ccccc1 | inactive | 
CCCCCCCCCCCCCC[N+](C)(C)C | inactive | 6.33 µM (active)
CC(O)CO (stereo not given) | inactive | 
CCOC(=O)CC(O)(CC(=O)OCC)C(=O)OCC | inactive | 
COc1cc(CCC(=O)CC(=O)CCc2ccc(O)c(OC)c2)ccc1O | inactive | 
CC#C[C@]1(O)CC[C@H]2[C@@H]3CCC4=CC(=O)CCC4=C3[C@@H](c3ccc(N(C)C)cc3)C[C@@]21C |  | 35.7 µM (active) [middle of 4 runs]

Reference: PubChem BioAssay (EPA / NIEHS)
